# Test results: PubChem BioAssay (Tox21)
# Records with an inconclusive call do not appear. Entries that show only a call come without a potency. Values without a mark were called inactive. The source made the active and inactive calls. Unless noted, calls follow the shape of the dose curve; as a rule, active = well fitted curve in the direction sought with a large enough effect in the repeat runs; inconclusive = weak or mixed curves; inactive = no such curve, though single readings can be large; an effect the other way counts as inactive or inconclusive.
# How the values were obtained:
# [1] = qHTS assay to identify aromatase inhibitors - cell viability counter screen (AID 743084);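 also: cells stimulated with testosterone during compound exposure; nearly all actives have a fitted effect of over 55% in size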
# [2] = target: Aryl hydrocarbon receptor (Homo sapiens) (UniProt P35869); assay: qHTS assay to identify small molecule that activate the aryl hydrocarbon receptor (AhR) signaling pathway (AID 743085); also: nearly all actives have a fitted effect of over 15% in size; also: potency is read from the fitted curve at half-maximal effect;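 as to activation: HG2L7.5c1 human HepG2 liver cells with stably integrated DRE-driven firefly reporter; series mostly up to about 70 µM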
# In short: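 A multiplexed format paired cell viability (CellTiter-Fluor fluorescence) with AhR-dependent luciferase output (ONE-Glo luminescence) in the same wells of HepG2 DRE-luc cells after 24 h compound exposure at 37C.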
# [3] = qHTS assay to identify small molecule that activate the aryl hydrocarbon receptor (AhR) signaling pathway - cell viability counter screen (AID 743086);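 also: HepG2 liver cells carrying the AhR DRE luciferase reporter; series mostly up to about 70 µM; nearly all actives have a fitted effect of over 45% in size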
# In short: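 Cytotoxicity counter screen: CellTiter-Fluor signal (30 min, 37 C) in 4000 HepG2 cells/well carrying the DRE-luciferase reporter, following 24 h compound exposure at 37 C.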
# [4] = target: Peroxisome proliferator-activated receptor gamma (Homo sapiens) (UniProt P37231); assay: qHTS assay to identify small molecule agonists of the peroxisome proliferator-activated receptor gamma (PPARg) signaling pathway (AID 743094; active = well fitted activation curve with a large enough effect in the signal ratio in the repeat runs, not every such curve was filed as active; the % refers to the signal ratio)
# In short: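 Reporter activation was scored by fluorescence of cleaved LiveBLAzer B/G substrate (1 h, room temperature) in PPARg-bla HEK293H cells previously treated 17 h at 37C with DMSO-dissolved compounds.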
# [5] = target: Peroxisome proliferator-activated receptor gamma (Homo sapiens) (UniProt P37231); assay: qHTS assay to identify small molecule antagonists of the peroxisome proliferator-activated receptor gamma (PPARg) signaling pathway (AID 743191; calls by dose curve; also: nearly all actives have a fitted effect of over 30% in size; also: potency is read from the fitted curve at half-maximal effect)
# In short: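 Beta-lactamase reporter under UAS control in HEK293H PPARg-bla cells; compound treatment 17 h at 37C. Read-out: fluorescence intensity after 1 h room-temperature incubation with LiveBLAzer B/G FRET substrate.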
# [6] = qHTS assay to identify small molecule antagonists of the peroxisome proliferator-activated receptor gamma (PPARg) signaling pathway - cell viability counter screen (AID 743194); also: nearly all actives have a fitted effect of over 55% in size
# In short: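 Viability was measured as CellTiter-Glo luminescence in GeneBLAzer PPARg UAS-bla HEK293H cells. These cells had been exposed 17 h at 37 C to compounds together with rosiglitazone at 50 nM final, with the beta-lactamase readout taken in the same wells.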
# [7] = qHTS assay for small molecule agonists of the antioxidant response element (ARE) signaling pathway - cell viability counter screen (AID 743203; calls by dose curve; also: nearly all actives have a fitted effect of over 55% in size)
# In short: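 Viability counter screen: stably transfected ARE-bla HepG2 line, 16 hrs compound exposure at 37C/5% CO2, ATP-based CellTiter-Glo luminescence measured in the reporter wells.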
# [8] = qHTS assay for small molecule activators of the heat shock response signaling pathway - cell viability counter screen (AID 743209); also: nearly all actives have a fitted effect of over 50% in size
# In short: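 Viability of HSE-bla HeLa cells is measured with CellTiter-Glo in the wells already used for the reporter read. Compound exposure lasts 5 h at 37 C, and luminescence is read after 30 min at room temperature.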
# [9] = qHTS assay for small molecule activators of the heat shock response signaling pathway (AID 743210; active = well fitted activation curve with a large enough effect in the signal ratio in the repeat runs, with a control signal flat, not every such curve was filed as active; the % refers to the signal ratio;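 also: HeLa cells with beta-lactamase reporter driven by heat shock elements; series mostly up to about 63 µM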)
# In short: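 Fluorescence from a cleaved B/G FRET substrate (2.5 h, room temp) reports HSE-driven beta-lactamase in HeLa cells treated 5 h at 37 C with DMSO-dissolved compounds.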
# [10] = qHTS assay to identify small molecule agonists of the peroxisome proliferator-activated receptor delta (PPARd) signaling pathway - cell viability counter screen (AID 743211); also: nearly all actives have a fitted effect of over 55% in size
# In short: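 Tox21 library compounds, delivered in DMSO, were incubated 17 h with PPARd-bla HEK293H cells; cytotoxicity was taken from CellTiter-Glo luminescence read 30 min after reagent addition.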
# [11] = target: Peroxisome proliferator-activated receptor delta (Homo sapiens) (UniProt Q03181); assay: qHTS assay to identify small molecule agonists of the peroxisome proliferator-activated receptor delta (PPARd) signaling pathway (AID 743212; calls by dose curve;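 also: HEK293H cells with PPARd UAS beta-lactamase reporter GeneBLAzer system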)
# In short: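 Steps: seed PPARd-bla HEK293H cells; incubate 5 h, 37 C, 5% CO2; add compounds in DMSO; incubate, 37 C; add LiveBLAzer B/G FRET substrate; hold 2 h at room temperature; measure fluorescence.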
# [12] = qHTS assay to identify small molecule antagonists of the peroxisome proliferator-activated receptor delta (PPARd) signaling pathway - cell viability counter screen (AID 743213); also: nearly all actives have a fitted effect of over 50% in size
# In short: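 In this counter screen, HEK293H cells carrying a UAS-beta-lactamase reporter are co-treated with test compounds and 300 nM L165041 (final) for 17 h at 37 C; cell viability is quantified by CellTiter-Glo luminescence.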
# [13] = target: Peroxisome proliferator-activated receptor delta (Homo sapiens) (UniProt Q03181); assay: qHTS assay to identify small molecule antagonists of the peroxisome proliferator-activated receptor delta (PPARd) signaling pathway (AID 743215; active = well fitted inhibition curve with a large enough effect in the signal ratio in the repeat runs, not every such curve was filed as active; the % refers to the signal ratio;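 also: cells stimulated with agonist L165041 at 300 nM final during compound exposure; series mostly up to about 62 µM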)
# In short: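 Plated HEK293H PPARd-bla cells rested 5 h at 37 C and 5% CO2. Compound, then agonist L165041 at 300 nM final, was added; 17 h at 37 C followed. Substrate loading, 2 h room temperature, fluorescence measured.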
# [14] = target: Bile acid receptor (Homo sapiens) (UniProt Q96RI1); assay: qHTS assay to identify small molecule antagonists of the farnesoid-X-receptor (FXR) signaling pathway (AID 743217; active = well fitted inhibition curve with a large enough effect in the signal ratio in the repeat runs, not every such curve was filed as active; the % refers to the signal ratio)
# In short: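 Screen of the Tox21 10K library in quantitative HTS format using FXR-UAS-bla HEK 293T reporter cells. Agonist chenodeoxycholic acid, 50 uM final, added with compounds; 16 h incubation at 37 °C; beta-lactamase FRET fluorescence measured.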
# [15] = qHTS assay to identify small molecule agonists of the farnesoid-X-receptor (FXR) signaling pathway - cell viability counter screen (AID 743218); also: nearly all actives have a fitted effect of over 45% in size
# In short: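 Viability of FXR-bla HEK 293T cells is measured by ATP-based CellTiter-Glo luminescence following 16 h compound treatment at 37 C and a prior 2 h room-temperature beta-lactamase substrate step.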
# [16] = target: Bile acid receptor (Homo sapiens) (UniProt Q96RI1); assay: qHTS assay to identify small molecule agonists of the farnesoid-X-receptor (FXR) signaling pathway (AID 743220; active = well fitted activation curve with a large enough effect in the signal ratio in the repeat runs, not every such curve was filed as active; the % refers to the signal ratio)
# In short: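 FXR-UAS-bla HEK 293T cells carrying a UAS-driven beta-lactamase reporter were plated for 5 h at 37C/5% CO2, then exposed to DMSO-dissolved Tox21 10K compounds for 16 h at 37C. A LiveBLAzer B/G FRET substrate was loaded for 2 h at room temperature before fluorescence reading.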
# [17] = qHTS assay to identify small molecule antagonists of the farnesoid-X-receptor (FXR) signaling pathway - cell viability counter screen (AID 743221; active = well fitted cell-killing curve with a large enough effect in the repeat runs, not every such curve was filed as active; also: nearly all actives have a fitted effect of over 50% in size)
# In short: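 Cytotoxicity is taken from ATP luminescence (CellTiter-Glo, 30 min, room temperature) in FXR-bla HEK 293T cells previously incubated 16 h at 37 C with compound and chenodeoxycholic acid at 50 uM final.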
# [18] = target: Vitamin D3 receptor (Homo sapiens) (UniProt P11473); assay: qHTS assay to identify small molecule agonists of the vitamin D receptor (VDR) signaling pathway (AID 743222; calls by dose curve)
# In short: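 Fluorescence from cleaved LiveBLAzer B/G FRET substrate served as readout. VDR-bla cells had been treated 16 h at 37C with test compounds in DMSO, following a 4 h settling period, and substrate was loaded for 2 h at RT.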
# [19] = target: Vitamin D3 receptor (Homo sapiens) (UniProt P11473); assay: qHTS assay to identify small molecule antagonists of the vitamin D receptor (VDR) signaling pathway (AID 743223; active = well fitted inhibition curve with a large enough effect in the signal ratio in the repeat runs, not every such curve was filed as active; the % refers to the signal ratio)
# In short: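 Quantitative HTS in VDR-bla reporter cells stimulated with 1alpha,25-dihydroxyvitamin D3, 3 nM final. Compound exposure 16 h, 37C, 5% CO2. Read-out: beta-lactamase FRET substrate fluorescence, 2 h RT.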
# [20] = qHTS assay for small molecule agonists of the antioxidant response element (ARE) signaling pathway (AID 743202; active = well fitted activation curve with a large enough effect in the signal ratio in the repeat runs, not every such curve was filed as active; the % refers to the signal ratio; also: potency is read from the fitted curve at half-maximal effect)
# In short: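 Beta-lactamase reporter activity, read as fluorescence intensity, reflects ARE/Nrf2 pathway induction in HepG2 cells after 16 h compound exposure at 37 C; substrate loading was 2 h at room temperature.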
# Peroxisome proliferator-activated receptor delta (Homo sapiens), sequence (Q03181 whole entry, looked up): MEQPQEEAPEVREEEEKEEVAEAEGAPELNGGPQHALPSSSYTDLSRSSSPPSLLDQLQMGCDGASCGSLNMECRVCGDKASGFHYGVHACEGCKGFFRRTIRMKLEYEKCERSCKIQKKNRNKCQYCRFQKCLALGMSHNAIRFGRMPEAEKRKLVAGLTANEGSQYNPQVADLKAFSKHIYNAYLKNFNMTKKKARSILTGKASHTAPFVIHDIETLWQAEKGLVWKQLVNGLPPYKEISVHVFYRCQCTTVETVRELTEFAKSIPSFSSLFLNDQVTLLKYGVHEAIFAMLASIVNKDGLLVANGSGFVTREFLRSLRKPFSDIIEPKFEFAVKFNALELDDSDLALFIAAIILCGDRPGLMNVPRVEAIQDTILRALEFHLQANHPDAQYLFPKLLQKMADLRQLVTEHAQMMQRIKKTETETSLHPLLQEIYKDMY
# Bile acid receptor (Homo sapiens), sequence (Q96RI1 whole entry, looked up): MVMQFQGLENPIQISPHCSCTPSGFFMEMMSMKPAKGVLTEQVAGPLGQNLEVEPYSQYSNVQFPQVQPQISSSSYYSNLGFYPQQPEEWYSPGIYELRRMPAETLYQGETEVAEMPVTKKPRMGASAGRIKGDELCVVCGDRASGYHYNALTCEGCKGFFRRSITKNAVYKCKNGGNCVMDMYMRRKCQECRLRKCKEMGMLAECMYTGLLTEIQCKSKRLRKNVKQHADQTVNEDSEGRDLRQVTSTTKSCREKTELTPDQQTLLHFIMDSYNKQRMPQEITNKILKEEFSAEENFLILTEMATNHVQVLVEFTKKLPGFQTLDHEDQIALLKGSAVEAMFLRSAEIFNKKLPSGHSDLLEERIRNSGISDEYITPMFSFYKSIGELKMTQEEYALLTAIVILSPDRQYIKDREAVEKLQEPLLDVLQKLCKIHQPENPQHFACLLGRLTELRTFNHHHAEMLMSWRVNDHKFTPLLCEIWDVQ
# Vitamin D3 receptor (Homo sapiens), sequence (P11473 whole entry, looked up): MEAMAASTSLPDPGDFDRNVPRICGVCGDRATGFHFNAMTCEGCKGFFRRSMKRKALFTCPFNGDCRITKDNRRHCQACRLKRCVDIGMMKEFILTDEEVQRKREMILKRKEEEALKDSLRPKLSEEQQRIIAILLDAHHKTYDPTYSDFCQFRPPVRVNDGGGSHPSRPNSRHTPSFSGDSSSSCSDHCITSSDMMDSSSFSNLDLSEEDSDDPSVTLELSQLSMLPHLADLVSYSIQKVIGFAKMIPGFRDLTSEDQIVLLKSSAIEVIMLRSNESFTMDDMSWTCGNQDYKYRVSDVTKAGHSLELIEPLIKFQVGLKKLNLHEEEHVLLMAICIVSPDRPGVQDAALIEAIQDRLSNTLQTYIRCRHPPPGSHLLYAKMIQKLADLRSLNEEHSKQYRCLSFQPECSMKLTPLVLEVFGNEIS
# Peroxisome proliferator-activated receptor gamma (Homo sapiens), sequence (P37231 whole entry, looked up): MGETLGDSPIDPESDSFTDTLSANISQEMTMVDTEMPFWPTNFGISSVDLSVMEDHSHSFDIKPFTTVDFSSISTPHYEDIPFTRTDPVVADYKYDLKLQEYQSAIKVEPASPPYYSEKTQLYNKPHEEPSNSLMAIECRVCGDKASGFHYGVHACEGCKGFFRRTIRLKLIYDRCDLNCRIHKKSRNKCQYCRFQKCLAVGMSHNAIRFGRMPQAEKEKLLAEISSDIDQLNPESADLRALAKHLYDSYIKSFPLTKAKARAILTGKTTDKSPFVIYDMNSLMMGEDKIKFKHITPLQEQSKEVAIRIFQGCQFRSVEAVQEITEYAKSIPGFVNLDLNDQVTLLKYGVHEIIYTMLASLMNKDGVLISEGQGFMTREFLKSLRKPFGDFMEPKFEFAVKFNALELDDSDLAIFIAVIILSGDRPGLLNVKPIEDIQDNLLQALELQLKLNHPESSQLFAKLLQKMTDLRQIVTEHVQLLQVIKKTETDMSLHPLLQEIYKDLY
# Aryl hydrocarbon receptor (Homo sapiens), sequence (P35869 whole entry, looked up): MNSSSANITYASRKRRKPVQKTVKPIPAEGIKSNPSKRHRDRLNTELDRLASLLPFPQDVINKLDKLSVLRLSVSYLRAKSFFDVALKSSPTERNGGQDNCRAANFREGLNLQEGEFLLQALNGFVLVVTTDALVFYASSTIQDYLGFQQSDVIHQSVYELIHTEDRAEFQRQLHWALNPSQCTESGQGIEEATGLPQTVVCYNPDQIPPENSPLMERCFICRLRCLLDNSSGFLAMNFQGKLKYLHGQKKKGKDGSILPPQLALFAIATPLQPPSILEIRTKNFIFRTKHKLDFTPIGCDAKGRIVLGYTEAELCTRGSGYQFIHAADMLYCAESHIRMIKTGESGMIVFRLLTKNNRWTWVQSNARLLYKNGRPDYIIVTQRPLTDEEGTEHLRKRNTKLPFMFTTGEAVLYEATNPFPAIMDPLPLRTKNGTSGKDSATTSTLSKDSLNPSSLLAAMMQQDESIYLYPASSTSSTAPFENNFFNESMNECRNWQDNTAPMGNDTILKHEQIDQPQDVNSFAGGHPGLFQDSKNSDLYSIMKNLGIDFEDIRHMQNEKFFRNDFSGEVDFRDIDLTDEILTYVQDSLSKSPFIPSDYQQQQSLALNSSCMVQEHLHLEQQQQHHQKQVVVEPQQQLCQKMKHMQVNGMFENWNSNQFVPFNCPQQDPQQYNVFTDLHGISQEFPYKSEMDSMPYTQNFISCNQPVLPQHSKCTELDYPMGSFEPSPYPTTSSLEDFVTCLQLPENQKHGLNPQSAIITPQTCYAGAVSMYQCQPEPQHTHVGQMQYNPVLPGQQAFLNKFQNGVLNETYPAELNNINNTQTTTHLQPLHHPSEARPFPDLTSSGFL
Structure (SMILES),Potency [1],Potency [2],Potency [3],Potency [4],Potency [5],Potency [6],Potency [7],outcome [8],outcome [9],Potency [10],Potency [11],Potency [12],outcome [13],outcome [14],Potency [15],outcome [16],Potency [17],outcome [18],outcome [19],Potency [20]
O=P(c1ccccc1)(c1ccccc1)c1ccccc1,inactive,inactive,inactive,inactive,inactive,inactive,inactive,inactive,inactive,inactive,inactive,inactive,inactive,inactive,inactive,inactive,inactive,inactive,inactive,
CCCCCCCCCCCCN1CCOCC1,inactive,inactive,inactive,inactive,inactive,inactive,inactive,,inactive,inactive,inactive,inactive,inactive,,inactive,,,inactive,,inactive
CC(C)Cc1nccs1,inactive,inactive,inactive,inactive,inactive,inactive,inactive,,inactive,inactive,inactive,inactive,inactive,inactive,inactive,inactive,inactive,inactive,inactive,inactive
SCCOCCOCCS,inactive,inactive,inactive,inactive,inactive,inactive,inactive,inactive,inactive,,inactive,inactive,,,inactive,,inactive,inactive,,
C=C(C)C(=O)OCCCCCCCCCCOC(=O)C(=C)C,inactive,inactive,inactive,inactive,inactive,inactive,inactive,inactive,,inactive,inactive,inactive,,inactive,inactive,inactive,inactive,inactive,inactive,inactive
c1ccc(CCNc2nc(-c3ccccc3)cs2)cc1,inactive,15 µM (active),inactive,inactive,inactive,inactive,inactive,inactive,inactive,inactive,inactive,inactive,inactive,,inactive,,inactive,inactive,inactive,
O=C1OC(=O)C2CC=CCC12 (stereo not drawn),inactive,inactive,inactive,inactive,inactive,inactive,inactive,inactive,,,inactive,inactive,inactive,,,,inactive,inactive,inactive,inactive
O=C(O)c1ccccc1-n1cc(C(=O)O)c(=O)c2cc(Nc3c(F)cc(F)cc3Cl)c(Cl)cc21,inactive,inactive,inactive,inactive,inactive,,inactive,inactive,inactive,inactive,inactive,inactive,,inactive,inactive,inactive,inactive,inactive,inactive,inactive
Nc1cccc2c(=O)[nH][nH]c(=O)c12,inactive,inactive,inactive,inactive,inactive,inactive,inactive,,inactive,inactive,inactive,,,inactive,inactive,inactive,inactive,,,inactive
CC1(C)CC(O)CC(C)(C)N1[O],inactive,inactive,inactive,inactive,inactive,inactive,inactive,,inactive,inactive,inactive,inactive,inactive,inactive,inactive,inactive,inactive,inactive,inactive,inactive
COc1ccc(CN(CCN(C)C)c2ncccn2)cc1,inactive,inactive,inactive,inactive,inactive,inactive,inactive,inactive,inactive,inactive,inactive,inactive,inactive,inactive,inactive,inactive,inactive,inactive,inactive,
C=C[Si]1(C)O[Si](C)(C=C)O[Si](C)(C=C)O[Si](C)(C=C)O1 (stereo not drawn),inactive,inactive,inactive,inactive,inactive,inactive,inactive,,,inactive,inactive,,,,inactive,,inactive,inactive,inactive,inactive
O=C1c2ccccc2C(=O)C1c1ccc2ccccc2n1,inactive,10.8 µM (active),inactive,inactive,inactive,inactive,inactive,inactive,inactive,inactive,inactive,inactive,,,inactive,,inactive,inactive,inactive,
O=C(O)c1ccccc1[N+](=O)[O-],inactive,inactive,inactive,inactive,inactive,inactive,inactive,inactive,inactive,inactive,inactive,inactive,inactive,,,inactive,,inactive,inactive,
COc1ccc(C(=O)c2ccc(C)cc2)c(O)c1,inactive,9.44 µM (active),inactive,inactive,inactive,inactive,inactive,,inactive,inactive,inactive,,,,,,inactive,,inactive,
CC1=C(C)C(=O)C(CCCCC#CCCCC#CCO)=C(C)C1=O,inactive,11.9 µM (active),inactive,inactive,29.8 µM (active),inactive,inactive,,,,,inactive,,inactive,inactive,,inactive,,,23.7 µM (active)
